Potency data for 27 molecules are collected here from PubChem BioAssay (NCATS).

Inconclusive results are not listed. The source made the active and inactive calls. Calls come from the whole dose curve; as a rule, active = well fitted cell-killing curve with a large enough effect; inconclusive = small, poorly fitted or top-dose-only effect, or effect the other way; inactive = no such curve, though single readings can be large or run the other way.
Potency is the fitted concentration of half-maximal effect.

The first test can be described thus: Quantitative High-Throughput drug screen in 47 multiple myeloma cell lines against the NCATS MIPE library collection: KMS21BM_JCRB cell viability assay (AID 1918974). The conditions noted are these: ATP luminescence, 48 h; viability: at 45.8 µM unless noted. Put shortly: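 Myeloma cell lines, 500 cells per well, exposed to MIPE 4.0 library compounds for 48 h at 37C, 5% CO2. Viability from ATP by CellTiter-Glo luminescence; normalised to DMSO (100%) and media-only (0%) wells.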
As for `COCCOc1nc(-c2ccc(Cl)c(Cl)c2)n(-c2ccc(NC(=O)CCl)cc2)n1`, the Potency is 16.6 µM (active).

As for `CC(C)C(=O)Oc1ccc(CO)cc1[C@H](CCN(C(C)C)C(C)C)c1ccccc1`, the Potency result was “inactive”. Turning to `NC1CCC(Nc2nc(Nc3ccc(C(=O)N4CCCCC4)cc3)c3ncn(-c4cccc(F)c4)c3n2)CC1` (configuration not stated), the Potency entry is “inactive”. Regarding `COc1cc(N2CCC(N3CCN(C)CC3)CC2)ccc1Nc1ncnc(Nc2ccccc2S(=O)(=O)C(C)C)n1`, the Potency result is “inactive”.

Take `C=C1C(=O)OC2C=C(C)CCC=C(C)CCC12` (configuration not stated): the Potency was 26.4 µM (active).

Another test can be described thus: Quantitative High-Throughput drug screen in 47 multiple myeloma cell lines against the NCATS MIPE library collection: KMS26_JCRB cell viability assay (AID 1918975). Note: nearly all actives have a fitted effect of over 45% in size. The conditions noted are these: KMS26 myeloma cells viability, CellTiter-Glo ATP, 48 h; series mostly up to 45.8 µM. Put shortly: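 Approved and investigational drugs from MIPE 4.0 were added by pin tool to 500 cells per well. After 48 hours at 37C, ATP-based CellTiter-Glo luminescence indicated remaining viability.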
On to `O=C(OCC#CCSc1nnc(-c2cccc3ccccc23)o1)c1cc2ccccc2s1`, for which the Potency entry was “inactive”. Still for that read-out and setting: in the case of `COc1ccc2c(Oc3ccc(NC(=O)c4c(C)n(CC(C)(C)O)n(-c5ccccc5)c4=O)cc3F)ccnc2c1` it was “inactive”.

In the case of `CC1(C)CCC(CN2CCN(c3ccc(C(=O)NS(=O)(=O)c4ccc(NCC5CCOCC5)c([N+](=O)[O-])c4)c(Oc4cnc5[nH]ccc5c4)c3)CC2)=C(c2ccc(Cl)cc2)C1`, the Potency is 18.7 µM (active). The same measure, in the same setting: in the case of `Nc1ncnc2c1ncn2[C@@H]1O[C@@H](CO)[C@H](O)[C@H]1O` it was “inactive”; in that of `O=C(Nc1cc(Cl)cc2c1[nH]c1cnccc12)c1cccnc1`, 18.7 µM (active). With `O=C1NC(=O)C(=Cc2ccc3nccnc3c2)S1`, the Potency is 12.9 µM (active). On the same count and under the same terms, with `CCCCCNC(=O)N1CCC(CN(Cc2ccc(Cl)cc2)Cc2ccc([N+](=O)[O-])s2)C1` (configuration not stated) the figure was 23.5 µM (active). On the same count and under the same terms, with `O=c1cc(CN2CCOCC2)occ1OCCCCCSc1ccnc2cc(C(F)(F)F)ccc12` the figure was 16.6 µM (active). `CC[C@H]1OC(=O)[C@H](C)[C@@H](O[C@H]2C[C@@](C)(OC)[C@@H](O)[C@H](C)O2)[C@H](C)[C@@H](O[C@@H]2O[C@H](C)C[C@H](N(C)C)[C@@H]2O)[C@](C)(O)C[C@@H](C)CN(C)[C@H](C)[C@@H](O)[C@]1(C)O`: the Potency result is “inactive”. For the molecule `Cc1cc(OCCCc2c(C(=O)O)n(Cc3cccnc3)c3c(-c4c(COc5ccc(N6CCN([S+](C)(=O)[O-])CC6)cc5)nn(C)c4C)cccc23)cc(C)c1Cl`, the Potency was 20.9 µM (active). Turning to `Cc1ccc(F)c(NC(=O)Nc2ccc(-c3cccc4[nH]nc(N)c34)cc2)c1`, the Potency is 23.5 µM (active). On to `CC(C)C(=O)Nc1ncc(-c2cc(C(F)F)nn2-c2c(Cl)cccc2Cl)s1`, for which the Potency is 18.7 µM (active). As to `CC(C)(C)COc1ccc(-n2cc(C(=O)O)cn2)cc1C#N`, the Potency result was “inactive”. Turning to `C[C@]12CCC3c4ccc(O)cc4CCC3C1CCC2=O` (some centres not stated), the Potency was 3.32 µM (active). In the case of `CCOC1OC(=O)C[C@H]1NC(=O)[C@@H]1CCCN1C(=O)[C@@H](NC(=O)c1ccc(N)c(Cl)c1)C(C)(C)C` (some centres not stated), the Potency entry was “inactive”.

In the case of `NS(=O)(=O)c1ccc(NC2=CC(=O)c3ccccc3C2=O)cc1`, the Potency is 3.72 µM (active).

Turning to `Cc1c(O)cccc1C(=O)N[C@@H](CSc1ccccc1)[C@H](O)CN1C[C@H]2CCCC[C@@H]2C[C@@H]1C(=O)NC(C)(C)C`, the Potency was 29.6 µM (active).

Regarding `CC(=O)O[C@]1(C(C)=O)CC[C@@H]2[C@@H]3C[C@H](C)C4=CC(=O)CC[C@]4(C)[C@H]3CC[C@@]21C`, the Potency was 23.5 µM (active). On the same count and under the same terms, with `O=C(O)[C@H]1O[C@H](Oc2cc3oc(-c4ccccc4)cc(=O)c3c(O)c2O)[C@H](O)[C@@H](O)[C@H]1O` the figure was 20.9 µM (active). On to `CC(C)(Cc1ccc2ccccc2c1)NC[C@@H](O)COc1cccc(Cl)c1C#N`, for which the Potency entry was “inactive”. With `Cc1c(NC(=O)c2ccc(C(C)(C)C)cc2)cccc1-c1cn(C)c(=O)c(Nc2ccc(C(=O)N3CCOCC3)cc2)n1`, the Potency was 16.6 µM (active). Still for that read-out and setting: in the case of `O=C(NC1CCOCC1)c1ccc(-c2cc(-c3cn[nH]c3-c3ccccn3)ccn2)cc1` it was “inactive”.
